The list is not random: actives were taken first. Their share in the collection is about 1.3%.
AMA1-RON2 inh: qHTS for Inhibitors of AMA1-RON; Towards Development of Antimalarial Drug Lead: Primary Screen; 360,000 compounds, 0.2% hits; Potency, µM (highest dose often 58.2 µM), for inactives: at the top dose activity change, negative = inhibition, hits mostly inhibitors; AlphaScreen AMA1-biotinylated RON2 peptide binding; Plasmodium falciparum AMA1 (3D7) - RON2 peptide interaction;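 note: 0% = vehicle wells and -100% = peptide control; nearly all actives have a fitted effect of over 45% in size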
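AMA1 (3D7) with his tag at 25 nM final met compounds first, then biotinylated RON2 peptide at 25 nM; detection used donor plus acceptor beads, 10 µg/mL apiece, read by AlphaScreen after 30 min at room temperature.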
LmPK inhibitor: qHTS Assay for Inhibitors of Leishmania Mexicana Pyruvate Kinase (LmPK) | purified LmPK, Kinase-Glo ATP luminescence, 1 h | Q27686 | 290,000 compounds, 0.37% hits | Potency, µM (series often up to 57.5 µM), inactives show at the top dose activity change, negative = inhibition, most hits filed as inhibitors
Target sequence (Q27686 whole entry, looked up): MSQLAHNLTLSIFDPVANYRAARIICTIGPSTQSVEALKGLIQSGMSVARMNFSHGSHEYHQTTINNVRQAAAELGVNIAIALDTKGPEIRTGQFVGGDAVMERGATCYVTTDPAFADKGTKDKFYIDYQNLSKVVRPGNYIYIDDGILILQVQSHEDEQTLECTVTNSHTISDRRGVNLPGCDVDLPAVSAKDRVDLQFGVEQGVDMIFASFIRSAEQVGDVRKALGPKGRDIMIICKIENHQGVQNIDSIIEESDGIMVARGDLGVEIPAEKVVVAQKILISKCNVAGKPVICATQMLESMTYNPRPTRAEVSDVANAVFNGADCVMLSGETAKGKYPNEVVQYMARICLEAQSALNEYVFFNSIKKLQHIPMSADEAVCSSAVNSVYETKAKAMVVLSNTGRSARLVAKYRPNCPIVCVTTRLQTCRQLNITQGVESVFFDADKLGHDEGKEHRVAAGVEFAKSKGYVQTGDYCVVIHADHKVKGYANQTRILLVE
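Screened at intermediate enzyme activity to detect both inhibitors and activators: LmPK at 0.1 nM, with a 0.5 nM enzyme column as activation reference. PEP 0.5 mM, ADP 0.1 mM; ATP detected by luminescence after 1 h.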
Vaccinia Venus: qHTS for Stage-Specific Inhibitors of Vaccinia Orthopoxvirus: Venus Reporter Primary qHTS | Vaccinia virus Venus reporter expression, fluorescence | Potency, µM (series often up to 36.5 µM), inactives show top-dose activity change, negative = inhibition, usual class: inhibitors | 330,000 compounds, 0.46% hits; calls by dose curve; tested in A549 cells; note: nearly all actives have a fitted effect of over 30% in size
Vaccinia mCherry: qHTS for Stage-Specific Inhibitors of Vaccinia Orthopoxvirus: mCherry Reporter Primary qHTS; Vaccinia virus mCherry reporter infection, fluorescence; Potency, µM (series often up to 36.5 µM), for inactives: top-dose activity change, negative = inhibition, actives largely listed as inhibitors; 310,000 compounds, 0.63% hits; calls by dose curve; tested in A549 cells; note: nearly all actives have a fitted effect of over 35% in size
TbPYK inhibitor: qHTS of Trypanosoma Brucei Inhibitors | pyruvate kinase (Trypanosoma brucei), Q57TT1 | Potency, µM (titrated, usually from 76.8 µM), inactives show at the top dose activity, negative = inhibition, hits mostly inhibitors | TbPYK enzyme, Kinase-Glo Plus ATP luminescence, 45 min | 410,000 compounds, 0.12% hits; note: nearly all actives have a fitted effect of over 50% in size
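Enzyme and substrate buffer are dispensed first and compound is pin-transferred. ADP at 130 uM final then starts the reaction, which runs 45 min at room temperature. Detection reagent is added for 10 min before luminescence is imaged.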
RE007 growth inh: qHTS Assay for Inhibitors of the HIV-1 protein Vpr; S. pombe RE007 Vpr strain, BacTiter-Glo ATP luminescence, 24 h; Potency, µM (titrated, usually from 92.2 µM), for the others: top-dose activity change, negative = less growth, hits mostly inhibitors; 360,000 compounds, 0.21% hits; active = well fitted falling curve with a large enough effect; inconclusive = small, poorly fitted or top-dose-only effect; inactive = no such curve, though single readings can be large or run the other way; note: nearly all actives have a fitted effect of over 50% in size
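Fission yeast strain RE007, carrying one chromosomally integrated HIV-1 vpr copy, was seeded at OD 0.01 in PMG+AL medium with 23 nL pinned compound. After 24 h at 30 °C and 99% humidity, viability was read by BacTiter-Glo luminescence.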
Active calls of the source: *; [ ] = remark or other dose. Unless noted, calls come from the whole dose curve; as a rule, active = well fitted curve in the direction sought with a large enough effect; inconclusive = small, poorly fitted or top-dose-only effect, or another doubt; inactive = no such curve, though single readings can be large; an effect the other way counts as inactive or inconclusive. Unless noted, % is set by controls: 0 for no effect and ±100 for the full control effect; potency is the fitted concentration of half-maximal effect.

Screening C#CCSc1nnc(-c2ccc(C)cc2)o1 returned AMA1-RON2 inh -9%, LmPK inhibitor -2%, Vaccinia Venus inconclusive, Vaccinia mCherry 10µM*, TbPYK inhibitor -4% and RE007 growth inh inconclusive.
Screening COc1cc(=O)n2c(c1C(=O)N(C)Cc1nonc1C)CCN(C(=O)c1cccc(C)c1C)CC2 returned Vaccinia Venus 0% and Vaccinia mCherry inactive.
`COc1ccccc1Nc1nnc(SCC2CCCCO2)s1` (centres undefined) gave AMA1-RON2 inh -8%, LmPK inhibitor 14µM*, Vaccinia Venus -27%, Vaccinia mCherry -19%, TbPYK inhibitor -15% and RE007 growth inh -21%.
O=S(=O)(/C(=C/c1ccc(C(F)(F)F)cc1)c1nc2ccccc2[nH]1)c1ccccc1 was read as AMA1-RON2 inh -14%, LmPK inhibitor -2%, Vaccinia Venus 10µM*, Vaccinia mCherry 10µM*, TbPYK inhibitor -11% and RE007 growth inh -10%.
COc1cc(-c2ccc(Nc3ccccc3C(=O)O)c(OC)c2)ccc1Nc1ccccc1C(=O)O was read as AMA1-RON2 inh 18µM*, LmPK inhibitor -2%, Vaccinia Venus -1%, Vaccinia mCherry inactive, TbPYK inhibitor 2% and RE007 growth inh -20%.
Cc1nnc(SC(=O)N2c3ccccc3Sc3ccccc32)s1 was read as AMA1-RON2 inh -17%, LmPK inhibitor 3%, Vaccinia Venus inconclusive, Vaccinia mCherry 10µM*, TbPYK inhibitor -1% and RE007 growth inh 0%.
`Cc1cccc(C(=O)NCc2nc(-c3ccccc3NC(=O)C3CCCO3)oc2C)c1` (centres undefined) gave Vaccinia Venus 5% and Vaccinia mCherry -9%.
COc1ccc(-c2cnc(SCC(=O)Nc3ccc4c(c3)OCO4)n2Cc2ccco2)cc1 was read as AMA1-RON2 inh 14µM*, LmPK inhibitor -3%, Vaccinia Venus -14%, Vaccinia mCherry -24%, TbPYK inhibitor -1% and RE007 growth inh 6%.
Screening CCC(NC(C)C)C(O)c1ccc(O)c(O)c1 (centres undefined) returned AMA1-RON2 inh -28%, LmPK inhibitor -16%, Vaccinia Venus -12%, Vaccinia mCherry -13%, TbPYK inhibitor -7% and RE007 growth inh 7%[18.4 µM].
`CC(=O)OC1CC[C@@]2(C)C3CC(=O)[C@]4(C)C(C(C)=O)=CCC4C3CC[C@H]2C1` (some centres undefined) gave Vaccinia Venus 0% and Vaccinia mCherry inactive.
For COc1ccc(NC(=O)CSc2nc(SC)ns2)cc1 the results were AMA1-RON2 inh 7%, LmPK inhibitor -3%, Vaccinia Venus inconclusive, Vaccinia mCherry 11µM*, TbPYK inhibitor 13% and RE007 growth inh 1%.
Screening Cc1cnc(-n2ncc(C(=O)NCCc3ccccn3)c2C)nc1-c1ccc(F)cc1 returned Vaccinia Venus -8% and Vaccinia mCherry -23%.
O=C1C=CC(=Nc2ccc3c(c2)Cc2ccccc2-3)O1 was read as AMA1-RON2 inh -26%, Vaccinia Venus -15%, Vaccinia mCherry -16%, TbPYK inhibitor -1% and RE007 growth inh 28µM*.
CC(C)C[C@@H](CN1CCCC1CN1C(=S)NC[C@@H]1Cc1ccc(O)cc1)N1C[C@H](Cc2ccc(O)cc2)N(CC2CCCCCC2)C1=S (some centres undefined) was read as AMA1-RON2 inh 12%, Vaccinia Venus 11µM*, Vaccinia mCherry 6.3µM*, TbPYK inhibitor 0% and RE007 growth inh 11%.
For Cc1cc(N/N=C/c2ccc(O)cc2O)nc(-c2ccccc2O)n1 the results were AMA1-RON2 inh 110%, LmPK inhibitor -3%, Vaccinia Venus 6.3µM*, Vaccinia mCherry 2.8µM*, TbPYK inhibitor -4% and RE007 growth inh -1%.
Clc1cccc(OCCN2CCN(CCOc3cccc(Cl)c3)CC2)c1 was read as AMA1-RON2 inh 18µM*, LmPK inhibitor 0%, Vaccinia Venus -22%, Vaccinia mCherry -9%, TbPYK inhibitor -3% and RE007 growth inh -2%.
For CO[C@H]1[C@H](NC(=O)c2ccsc2)c2ccccc2C12CCN(Cc1c(O)ccc3ccccc13)CC2 the results were Vaccinia Venus 4% and Vaccinia mCherry -11%.
CC(C)(C)c1ccc(C(=O)NCCc2csc(-c3ccc(Cl)cc3)n2)cc1 was read as Vaccinia Venus 1%, Vaccinia mCherry -17% and TbPYK inhibitor 5%.
Screening CC1CC[C@@]2(OC1)OC1C(O)C3C4CC[C@H]5CC(O[C@@H]6O[C@@H](CO)[C@H](OC7OC(CO)C(O)C(OC8OCC(O)C(O)[C@H]8O)[C@@H]7O[C@@H]7OC(CO)[C@H](O)[C@@H](O[C@@H]8OC(CO)C(O)C(O)C8O)C7O)C(O)C6O)C(O)C[C@]5(C)C4CC[C@]3(C)C1C2C (some centres undefined) returned Vaccinia Venus 8.9µM* and Vaccinia mCherry 7.9µM*.
CCN(c1ccccc1)c1nnc(NC(=O)Nc2cccc(Cl)c2C)s1 was read as Vaccinia Venus -19%, Vaccinia mCherry -22% and TbPYK inhibitor -4%.
Screening O=C(CSCC(=O)N1CCOCC1)Nc1nc(-c2ccc3c(c2)OCO3)cs1 returned AMA1-RON2 inh -14%, LmPK inhibitor 2%, Vaccinia Venus 8.9µM*, Vaccinia mCherry inconclusive, TbPYK inhibitor 4% and RE007 growth inh 2%.
Screening CN(C)CCCNC(=O)C[C@H]1C[C@H](C(=O)N2CCOCC2)[C@@]2(CCC3CCCC3)c3[nH]c4cc(-c5ccco5)ccc4c3CCN2C1=O returned AMA1-RON2 inh 3%, Vaccinia Venus 13µM*, Vaccinia mCherry inconclusive, TbPYK inhibitor -10% and RE007 growth inh 20%.
CNc1ccc(C=C2c3ccccc3-c3ccccc32)cc1 was read as Vaccinia Venus inconclusive and Vaccinia mCherry -20%.

High-throughput results from PubChem.
